TTR transcr act = activators of transthyretin transcription; SH-SY5Y TTR promoter Gaussia luciferase, luminescence; 100% = recombinant luciferase protein wells; activation, % at 16.7 µM; 1.3% of 92,000 active;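 active means activation above the mean of all tested compounds plus 3 SD, cut at about 9.5% in these data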;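 further: cells exposed to compounds for one day before reading; 0% = median of all test compound wells on the plate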
TTR inh HuH7 = decreases TTR transcription in HuH7 cells in activator counter-screen. 4% of 1,100 active. HuH7 TTR promoter-Gaussia luciferase reporter, luminescence. shares compounds with TTR transcr act. inhibition, % at 16.7 µM;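 active means average inhibition above the solvent-only control wells' mean plus 3 SD, cut at about 15% in these data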;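 further: 0% = cells with DMSO only and 100% = cells with inhibitor control FD; inhibitors lower well luminescence so higher value means more inhibition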
TTR act confirm = human TTR transcription activation, confirmation; 1,100 tested, under 10 active; AID 1117280; shares compounds with TTR transcr act; SHSY5Y TTR promoter Gaussia luciferase, luminescence; 100% = purified Lucia enzyme wells, no cells; activation, % at 16.7 µM;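 active means mean activation above a set limit taken from the earlier primary screen, cut at about 11% in these data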;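 further: 0% = DMSO-treated cells and 100% = recombinant Lucia luciferase without cells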
Numbers without * were called inactive. This is one part of a sample in which hits are shown more often than they occur.

SMILES | TTR transcr act | others
CC(C)CN1C(=O)C[C@]2(C(=O)N(C)c3ccc(NS(=O)(=O)c4ccc(F)cc4)cc32)C1c1ccccc1 (some centres undefined) | 1
COC[C@H]1CCCN1c1ccc2c(c1)O[C@H](C)CCN(C1CC1)S2(=O)=O | 0
CCCCOc1ccc(Cc2c(O)nc(SC)[nH]c2=O)cc1 | 9.9* | TTR inh HuH7=-22;TTR act confirm=1
COC(=O)[C@@]12CCCCC3=C1N(CCC3)C(=O)[C@H]2CC(=O)N1CCOCC1 | -1
CC(C)(C)[C@@H]1/C(=C/C2CC2)N2C(=O)C[C@@H](c3ccccc3)N=C2N1Cc1ccc2c(c1)OCO2 | -2
C[C@H]1[C@@H](OC(=O)NCc2cccs2)CC[C@@]23CCCN2C(=O)CCC[C@@H]13 | 1
O=C(O/N=C1/CCCc2occc21)c1ccccc1 | -3
CC(C)(C)c1ccc(-c2noc(CCC(=O)NC3CC3)n2)cc1 | 6
CCc1ccccc1NC(=O)C1CCCN(c2ncccn2)C1 (centres undefined) | 12* | TTR inh HuH7=-10;TTR act confirm=1
O=C(CSc1cccc[n+]1[O-])Nc1ccc(Br)cc1Br | 0
O=C(OCC#CCSc1nnc(-c2cccc3ccccc23)o1)C1CC1 | 0
CCOC(=O)[C@]12CCCC=C1N(CCCOC)C(=O)[C@@H]2CC(=O)NCCCCc1ccccc1 | -1
C[C@H]1CN([C@@H](C)CO)C(=O)CCCn2cc(nn2)CO[C@@H]1CN(C)S(=O)(=O)c1ccc(Cl)cc1 | 3
Cc1onc(-c2c(F)cccc2Cl)c1C(=O)OCC(=O)N(C)c1ccccc1 | 3
O=C(c1ccccc1)c1cccs1 | 1
Cc1cccc(C)c1OCC(=O)NNC(=O)c1ccoc1C | 7
Cc1cn([C@H]2C[C@H](O)[C@@H](CNCC3=Cc4cc(O)ccc4OC3)O2)c(=O)[nH]c1=O | -2
COC(=O)c1ccc(Cn2ccc3ccc(-c4ccc5ccn(Cc6ccc(C(=O)OC)cc6)c5c4)cc32)cc1 | 1
C[C@H]1CCC(=O)N([C@H](COc2ccccc2)Cc2ccccc2)CC1 | 14* | TTR inh HuH7=-5;TTR act confirm=0
COCCCNCCCCOc1ccc(OCc2ccccc2)cc1 | 34* | TTR inh HuH7=-11;TTR act confirm=0
COc1cc(C(=O)Nc2cccc(-n3cnnn3)c2)cc(OC)c1OC | -1
Cc1ccc(CN2CCCCC(NC(=O)c3ccc(-c4ccccc4)cc3)C2=O)cc1 (centres undefined) | -2
CC(C)C[C@H]1CNC(=S)N1CC1CCCN1C[C@H](CC(C)C)N1C[C@H](Cc2ccc(O)cc2)N(CC2CCCCC2)C1=S (some centres undefined) | -2
Cc1cc(C)n(CC(=O)c2ccccc2)c(=O)c1C#N | 16* | TTR inh HuH7=-7;TTR act confirm=0
C[C@@H]1CCN(C2CC2)S(=O)(=O)c2ccc(N3CCC[C@@H]3C)cc2O1 | 1
SMILES | TTR transcr act | others
O=C(c1cccc(C(F)(F)F)c1)N1CCC(=O)N(C(CO)Cc2ccccc2)CC1 (centres undefined) | 1
COc1cc(NC(=O)c2ccccc2OCc2ccccc2)cc(OC)c1OC | -1
O=C(c1nc2nc(-c3ccccc3)cc(C(F)(F)F)n2n1)N1CCCCC1 | 11* | TTR inh HuH7=-3;TTR act confirm=0
CCOc1ccc(C(=O)NCc2ccccc2OC)cc1 | 15* | TTR inh HuH7=-12;TTR act confirm=0
CCOc1cc(CNCCN2CCOCC2)ccc1OCc1ccccc1Cl | 27* | TTR inh HuH7=-7;TTR act confirm=-1
CC(C)Oc1ccc(CNC(=S)N/N=C/c2ccc([N+](=O)[O-])cc2)cc1 | 2
O=C(c1ccccc1)c1cccn1CC(=O)N1CCCCCC1 | 10* | TTR inh HuH7=-11;TTR act confirm=0
CC(C)[C@@H]1OC(=O)[C@@H]2CCCN2C(=O)[C@H](C)OC(=O)[C@H](C)[C@@H](C(C)C)NC(=O)[C@@H]2CCCN2C(=O)[C@H]([C@H](C)Cc2ccccc2)NC(=O)[C@@H]2CCCN2C(=O)[C@@H](C(C)C)N(C)C1=O | 0
COC(=O)[C@]12C[C@H](CC(=O)NCc3ccc(C)o3)C(=O)N(Cc3ccc(Cl)cc3Cl)C1=C[C@H](C(C)C)O[C@@H]2C1CC1 | -1
Cc1ccccc1CN1CCCCC(NC(=O)c2ccc(-c3ccccc3)cc2)C1=O (centres undefined) | -3
CCC(C)[C@H](NC(=O)C1COC(O)([C@H](Cc2ccccc2)NC(=O)[C@@H](NC(=O)OCc2ccccc2)C(C)C)CN1C)C(=O)N[C@H](C(=O)OC)C(C)C (some centres undefined) | 0
O=C(Nc1ccccc1)N(CCc1nc2ccccc2[nH]1)C1CCCC1 | 3
COC(=O)CCCNC(=O)c1ccc2nc(Cc3ccc(OC)cc3)oc2c1 | 1
COc1ccc(S(=O)(=O)n2c(N)nc3ccccc32)cc1 | -1
Fc1ccc(NC2CCC23CCC(c2ccccc2)CC3)cc1C(F)(F)F (centres undefined) | 0
Cc1c(N(C)S(=O)(=O)c2cc(C(=O)N3CCCC3)ccc2Cl)c(=O)n(-c2ccccc2)n1C | 13* | TTR inh HuH7=-9;TTR act confirm=0
O=C(O)CCc1nc(-c2cccs2)no1 | -1
O=C(N[C@@H](Cc1ccc(Br)cc1)C(=O)O)OCC1c2ccccc2-c2ccccc21 | 0
CC(C)NC(=O)CSc1nc(N)c(NC(=O)c2ccccc2F)c(=O)[nH]1 | 1
C#CCNC[C@@H]1CSCCS(=O)(=O)N1 | 0
O=C(Nc1cccc(C(F)(F)F)c1)OC1CC2CC1[C@H]1CCCCN1[C@H]2Cc1ccccc1 (some centres undefined) | 4
CCCCCCCCN1C(=O)[C@@H](CC(=O)NCCCC)C[C@@]2(C(=O)OC)C1=C[C@H](COCc1ccccc1)O[C@@H]2C | 3
Cc1ccc(NC(=O)N2CCCC2C(=O)NCc2ccc3c(c2)OCO3)cc1 (centres undefined) | 0
CCOC(=O)C1=C(c2ccccc2)OC(N)=C(C#N)C1c1ccco1 (centres undefined) | 13* | TTR inh HuH7=-4;TTR act confirm=0
CN(C)[C@H]1CCN(c2ccc3c(c2)OCCCN(C2CC2)S3(=O)=O)C1 | 0
SMILES | TTR transcr act | others
O=C(COC(=O)c1ccccc1O)NNC(=O)c1ccc(Br)cc1 | 9.9* | TTR inh HuH7=-5;TTR act confirm=2
CC1(c2nnnn2Cc2ccccc2)CN(S(C)(=O)=O)CC(=O)N1Cc1cccs1 (centres undefined) | -1
C=CCN(C(=O)[C@@H](CCCC)[C@@H](O)c1ccc2ccccc2c1)c1ccccc1 | -1
Cc1ccc(N(CC(=O)Nc2c(C)n(C)n(-c3ccccc3)c2=O)S(C)(=O)=O)cc1C | 3
C#CCOCCOCCOCCNc1nc(N2CCN(C(=O)[C@H](CCCN=C(N)N)n3cc(C(N)[C@@H](C)CC)nn3)CC2)nc(N2CCN(C(=O)[C@H](CCCCN)n3cc([C@@H](N)CC(N)=O)nn3)CC2)n1 (some centres undefined) | -2
COC(=O)[C@]12C[C@H](CC(=O)NCc3cccs3)C(=O)N(Cc3cccc4ccccc34)C1=C[C@H](C(C)C)O[C@@H]2C1CC1 | 0
CCOC(=O)C1CCCN(Cc2cc(Br)c(OC)cc2OC)C1 (centres undefined) | 3
CC(=O)OCCN(C)c1cc(SC(C)C)c2nonc2c1[N+](=O)[O-] | 18* | TTR inh HuH7=1;TTR act confirm=0
O=S1(=O)CCOC[C@H](Cc2ccccc2)N1Cc1cccc(F)c1 | 0
CO[C@H]([C@H](C)/C=C/N(C)C=O)[C@@H](C)C(O)CC[C@H](C)[C@H](O)[C@H](C)[C@H]1OC(=O)/C=C/C(C)=C/C[C@H](O)C[C@@H]2C=CC[C@@H](C[C@H](OC)[C@@]3(CO3)[C@@H](OC)C[C@@H](OC)[C@@H]1C)O2 (some centres undefined) | -1
CCOC(=O)c1cc(OCC)c2c(ccc3ccccc32)n1 | 0
Nc1[nH]c(C(=O)c2ccccc2)c(-c2cccc3ccccc23)c1C(=O)c1c(-c2ccccc2)[nH]c2ccccc12 | -2
CCOC(=O)CC[C@H](NC(=O)[C@@H]1CC=C[C@@H]2CCN(Cc3ccc(Cl)cc3)C(=O)[C@@H]21)C(=O)OCC | 1
O=C(Nc1ccc(F)cc1)OCc1cn(Cc2c(F)cccc2F)nn1 | 0
C[C@@H]1CCN(C2CC2)S(=O)(=O)c2ccc(N3CCC[C@H]3CO)cc2O1 | 0
CC1CCCCC1NS(=O)(=O)c1ccc(-n2cnnn2)cc1 (centres undefined) | 0
CCOC(=O)Cc1csc(SCC(=O)Nc2cc(Cl)ccc2Oc2ccccc2)n1 | 9.7* | TTR inh HuH7=1;TTR act confirm=-1

Source: PubChem
